Only some compounds are listed: those with a hit (about 21% of all), similar ones and a draw of the others.
Shiga inhibitor: blocks Shiga toxin action in Vero cells; Vero cells, Shiga toxin protein synthesis inhibition reporter; inhibition, % at 38.7 µM; 9.2% of 290,000 active; AID 2315; in the data active = inhibition mostly above about 28%, no sharp cut-off; inactive = mostly below about 43%; also: 0% is about no effect
Pf growth 96h: P. falciparum growth inhibition at 96 hour, primary screen for plastid delayed-death inhibitors. AID 504834. 6.9% of 320,000 active. Potency, µM (highest dose often 28.7 µM), without a hit: top-dose activity change, negative = inhibition, most hits filed as inhibitors. P. falciparum luciferase reporter growth, 96 h; also: potency is read from the fitted curve at half-maximal effect; % is scaled to controls: 0 for no effect and ±100 for the full control effect
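Readout is luminescence from an integrated firefly luciferase in P. falciparum. Red cells, 2% hematocrit and 0.05% parasitemia final, were cultured with compound through two parasite generations (96 hours) at 37 C, 5% CO2.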
FBPA Giardia inh: inhibitors of Giardia lamblia fructose-1,6-bisphosphate aldolase; A8B2U2; purified Giardia FBPA; Potency, µM (top dose mostly 59.6 µM), for inactives: at the top dose activity, negative = inhibition, hits mostly inhibitors; 0.71% of 290,000 active; AID 2451; also: potency is read from the fitted curve at half-maximal effect; % is scaled to controls: 0 for no effect and ±100 for the full control effect; nearly all actives have a fitted effect of over 55% in size
Target sequence (A8B2U2 whole entry, looked up): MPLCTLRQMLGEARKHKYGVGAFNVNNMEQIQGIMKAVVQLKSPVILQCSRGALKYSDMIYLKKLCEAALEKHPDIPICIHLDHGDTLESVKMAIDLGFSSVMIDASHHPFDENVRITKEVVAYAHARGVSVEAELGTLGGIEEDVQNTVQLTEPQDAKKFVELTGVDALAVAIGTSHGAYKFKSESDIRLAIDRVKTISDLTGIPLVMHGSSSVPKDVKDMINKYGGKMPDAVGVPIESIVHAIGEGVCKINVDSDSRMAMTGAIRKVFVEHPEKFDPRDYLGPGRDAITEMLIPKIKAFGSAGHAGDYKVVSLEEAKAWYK
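Giardia FBPA (40 nM reagent) was preincubated 10 min at RT with compound (up to 57.5 uM final), then substrate plus GAPDH/TPI/NAD/arsenate coupling system with diaphorase/resazurin was added; resorufin fluorescence (525/598 nm) was read after 20 min.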
Cycloheximide cs: counter-screen for Shiga toxin inhibitors: cycloheximide protein synthesis inhibition. max response, %. 12% of 300,000 active. cell reporter, cycloheximide protein synthesis inhibition counterscreen; in the data active = max response mostly above about 13%, no sharp cut-off; inactive = mostly below about 14%; also: read at 38.3 µM for the half of the compounds with a filed dose; 0% is about no effect
NS1 inh: influenza NS1 inhibition. AID 2326. Potency, µM (doses to about 46.1 µM), without a hit: at the highest dose activity, positive = more growth. 0.4% of 270,000 active; calls by dose curve; also: potency is read from the fitted curve at half-maximal effect; actives are rising curves; nearly all actives have a fitted effect of over 50% in size
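OD600 was taken as the measure of yeast growth restored by compound in an NS1-expressing S. cerevisiae strain. Cells had been washed out of glucose medium and diluted 1:100 into galactose -URA medium, pH 6.0.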
Pf growth 48h: inhibits P. falciparum growth in the first generation, 48 h. Potency, µM (series often up to 28.7 µM), for the others: at the top dose activity change, negative = inhibition, usual class: inhibitors. 5.9% of 310,000 active. AID 504832. P. falciparum luciferase growth in erythrocytes, 48 h; also: potency is read from the fitted curve at half-maximal effect; % is scaled to controls: 0 for no effect and ±100 for the full control effect
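Luminescence readout; reporter = integrated firefly luciferase in P. falciparum. RBC culture at 2% hematocrit, 0.1% parasitemia final, 37 C/5% CO2; decreased signal taken as growth inhibition.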
Starred values were filed as active, the others as inactive; i = inactive; ? = inconclusive; · = no result shown; [ ] = another dose, or the depositor's remark. Unless noted, calls follow the shape of the dose curve; as a rule, active = well fitted curve in the direction sought with a large enough effect; inconclusive = small, poorly fitted or top-dose-only effect, or another doubt; inactive = no such curve, though single readings can be large; an effect the other way counts as inactive or inconclusive.

SMILES | Shiga inhibitor | Pf growth 96h | FBPA Giardia inh | Cycloheximide cs | NS1 inh | Pf growth 48h
CC(C)N1C(=O)c2ccccc2C1C(=O)NC1CCCCCC1 (centres undefined) | 2.7 | 0.738µM* | -3.3% | 3.6 | ? | -15.1%
CC(C)(C)OC(=O)CNC(=O)c1[nH]cnc1C(=O)NCC(=O)OCc1ccccc1 | 16.0 | 36.4% | ? | 10.4* | -2.8% | 53.1%
CC(C)c1ccc(NC2CCCN(C(=O)CN3C(=O)CSC3=O)C2)cc1 (centres undefined) | -5.9 | ? | -5.4% | 11.1 | 5.7% | -1.8%
CCNc1ccc(N=Nc2c(C)n(C)n(-c3ccccc3)c2=O)cc1 | 39.9 | ? | 0.8% | 21.1* | · | 15.3%
COC(=O)C(=O)Nc1cccc2cccnc12 | -7.9 | · | · | -1.0 | · | ·
O=C(CCCN1C(=O)/C(=C\c2cccs2)SC1=S)Nc1ccc(C(=O)O)cc1 | -7.8 | ? | 12.4% | -5.6 | · | -7.8%
CC1Cc2ccccc2N1C(=O)c1cc2cccnc2n(C)c1=O (centres undefined) | · | -22.2% | · | · | · | 34.6%
Cc1ccc(CCNC(=O)c2cc(S(=O)(=O)N3CCCC3)cn2C)cc1 | -2.1 | -27.4% | 3.1% | -1.2 | 2.4% | -12.3%
COc1ccc(CN(C(=O)CSc2nnc(-c3ccc(F)cc3)o2)c2ccc(F)cc2)cc1 | -4.1 | -1.5% | -16.4% | -5.8 | -20.3% | -22.6%
Cc1cc(C(=O)NC2=NCCS2)cs1 | 66.2* | 14.5% | 4.7% | 40.6* | 10.6% | i
CCc1ccc(C(C(=O)NC2CCCC2)N(C(=O)c2csnn2)C2CC2)cc1 (centres undefined) | -6.8 | ? | · | -5.3 | -2.6% | -18.0%
Cc1occc1-c1nnc(SCC(=O)c2ccccc2)n1CC1CCCO1 (centres undefined) | 31.4 | -16.1% | -3.5% | 20.1* | ? | ?
Oc1ccc(-c2nc3ccccc3s2)c(O)c1 | 91.9* | 86.4% | 1.4% | 40.1* | -87.1% | 171.5%
C=C(C)C(=O)N1CC2(CC(c3cccc(NC(=O)COc4ccc(Cl)cc4)c3)=NO2)C[C@@H]1C(N)=O (some centres undefined) | -1.6 | ? | -3.5% | -7.4 | -11.4% | ?
CCN(CC)c1ccc(/C=C/c2cc(-c3ccccc3)c3ccccc3n2)cc1 | 23.9 | 11.7µM* | 0.4% | 16.0* | 14.0% | ?
CCc1ccc(N2CCN(CCNC(=O)Nc3ccc(OC)cc3)CC2)cc1 | · | ? | 5.7% | -3.2 | 1.7% | 1.9%
O=C(COC(=O)CSc1ccc(Br)cc1)NCc1ccco1 | · | 11.6% | · | · | · | 0.2%
CC(C)=NOCc1ccc(-c2cn([C@@H]3COC[C@@H]3O)nn2)cc1 | · | · | -1.1%[12.9 µM] | · | · | ·
CCn1c(=O)c2ccccc2n2c(SCC(N)=O)nnc12 | 9.8 | ? | 7.3% | 1.3 | -0.6% | 2.0%
Cc1c(NC(=O)COC(=O)c2cc(-c3ccc(-c4ccccc4)cc3)nc3ccccc23)c(=O)n(-c2ccccc2)n1C | 83.6* | 0.0% | 4.8% | 56.8* | 6.6% | 100.2%
O=C(Nc1ccccc1)C1=C[C@@H](c2ccc(Br)cc2)C[C@@H](OCc2ccc(CO)cc2)O1 | 85.9* | ? | -10.3% | 45.8* | 8.4% | ?
Cc1no[n+]([O-])c1COc1ccc(/C=N/n2nnnc2N)cc1 | 25.0 | 11.7µM* | -2.7% | -3.5 | -17.5% | -29.3%
O=[N+]([O-])c1ccc(NC(=S)NCc2ccc(F)cc2)cc1 | 1.4 | 4.15µM* | 5.6% | 2.4 | -130.4% | ?
S=C(NCCc1ccccc1)NCCN1CCOCC1 | 16.0 | -8.2% | -5.7% | 6.9* | 2.4% | 47.1%
CN(C)c1ccc(NS(=O)(=O)c2cc3c4c(c2)CC(=O)N4CCC3)cc1 | 33.3 | ? | · | 4.1 | 11.5% | -26.0%
SMILES | Shiga inhibitor | Pf growth 96h | FBPA Giardia inh | Cycloheximide cs | NS1 inh | Pf growth 48h
CCc1cc(-c2[nH]ncc2-c2ccc(OC)cc2)c(O)cc1O | -19.3 | ? | 13.9% | -5.4 | 1.7% | ?
Cc1ccc(C(=O)NC2CCN(C(=O)Nc3ccccc3)CC2)cc1 | 24.5 | 35.6% | -3.7% | -4.1 | -1.3% | ?
CC(C)(C)OC(=O)NCCCC[C@H](NC(=O)c1nc[nH]c1C(=O)NCC(=O)OCc1ccccc1)C(=O)OC(C)(C)C | -2.9 | 0.1% | 1.0% | -2.4 | ? | ?
Clc1cccc(/C=N/Nc2nnc(Cl)c3ccccc23)c1 | 61.6* | ? | -10.0% | 19.2 | -10.9% | ?
COc1ccc(/C=N\NC(=O)c2ccccc2F)cc1COc1ccc(F)cc1 | 1.5 | ? | 6.4% | 2.2 | -3.3% | 3.9%
C=CCN1C(=O)C(CC(=O)NCC)SC1=Nc1cc(Cl)ccc1Cl (centres undefined) | -37.5 | 1.17µM* | -1.1% | -3.1 | 1.7% | 42.6%
Cn1nc(-c2ccccc2)c(CO)c1Oc1ccc(F)cc1 | 21.4 | -2.3% | 0.2% | 18.0* | · | -9.1%
O=S(=O)(Nc1ccc(-c2cn3ccccc3n2)cc1)c1ccccc1 | 87.0* | 62.3% | -4.5% | 28.1* | 3.4% | 6.4%
Cc1ccccc1C(=O)N(Cc1cccs1)C1CCS(=O)(=O)C1 (centres undefined) | -7.6 | -26.4% | 16.1% | -1.8 | -1.6% | 14.8%
COC(=O)c1ccc(C(NC(=O)OCc2ccccc2)/C(F)=C/[C@@H](C)C(=O)NCCc2c[nH]c3ccc(OC)cc23)cc1 (some centres undefined) | · | · | -6.3% | · | · | ·
O=C(Nc1cccc(-c2nc3cccnc3s2)c1)c1cccnc1Cl | 30.9* | ? | -8.9% | 17.6* | -64.6% | ?
CC(=O)c1ccc(S(=O)(=O)N(C)CC(=O)N2CCCCCC2)cc1 | -3.3 | -8.7% | 2.2% | -1.4 | 5.5% | 4.5%
Cc1ccc(C(=O)N2CCC(C(=O)NCc3cccnc3)CC2)cc1 | -9.2 | 2.0% | 7.0% | -3.2 | -0.8% | -5.2%
Cc1ccc(/C=C/C2=NN(C)C(=O)CC2)cc1 | 62.7* | 360.6% | 0.2% | 26.7* | · | 354.9%
COC(=O)c1ccccc1NC(=O)c1cc([N+](=O)[O-])nn1Cc1ccccc1 | -10.8 | 0.657µM* | -0.1% | -1.1 | 3.7% | -3.9%
C#CCOCCOCCOCCNc1nc(N2CCN(C(=O)[C@H]([C@@H](C)O)n3cc(CCCCN)nn3)CC2)nc(N2CCN(C(=O)[C@H](CCCCN)n3cc(CC(C)O)nn3)CC2)n1 (some centres undefined) | · | -9.8% | · | · | · | 15.0%
COc1ccccc1NC(=O)c1c(C)nn(-c2ccccc2)c1Cl | 12.8 | -17.6% | 10.0% | 14.2* | -42.2% | -27.9%
CCCCNC(=O)c1onc(CSc2nc3ccccc3[nH]2)c1C(=O)NCCCC | -1.7 | 3.29µM* | -13.3% | -0.7 | 18.6% | 1.47µM*
C/C(=N/NC(=S)Nc1cccc(C)c1)c1cccc([N+](=O)[O-])c1 | 9.7 | 11.6% | 11.0% | -3.5 | 13.4% | 11.7µM*
COc1cc(/C(C)=N/Nc2ccc(C(=O)O)cc2)cc(OC)c1OC | 171.1* | -12.1% | 2.3% | 70.5* | ? | 146.0%
S=C(c1nc2ccccc2[nH]1)N1CCOCC1 | -3.6 | -31.1% | ? | -2.1 | 0.4% | -2.2%
CCOC(=O)c1c(S(=O)(=O)NCC(=O)Nc2cc(C)ccn2)c(C)n(C)c1C | 42.2 | -11.1% | 11.9% | 13.4* | 2.3% | ?

Compound activity from PubChem BioAssay.
